Assay outcomes: PubChem, National Center for Advancing Translational Sciences (NCATS)
RORgamma inh: blocks mouse ROR gamma transcriptional activity; P51450; Drosophila S2 Gal4-RORgamma UAS-luciferase reporter, 20 h; Potency, µM (titrated, usually from 53.6 µM), for the others: top-dose activity change, negative = inhibition, usual class: inhibitors; hit rate 5.4% among 310,000; further: on the % scale 0 is the no-effect control and ±100 the full control effect; nearly all actives have a fitted effect of over 60% in size
Target sequence (P51450 whole entry, looked up, the tested form may be a part): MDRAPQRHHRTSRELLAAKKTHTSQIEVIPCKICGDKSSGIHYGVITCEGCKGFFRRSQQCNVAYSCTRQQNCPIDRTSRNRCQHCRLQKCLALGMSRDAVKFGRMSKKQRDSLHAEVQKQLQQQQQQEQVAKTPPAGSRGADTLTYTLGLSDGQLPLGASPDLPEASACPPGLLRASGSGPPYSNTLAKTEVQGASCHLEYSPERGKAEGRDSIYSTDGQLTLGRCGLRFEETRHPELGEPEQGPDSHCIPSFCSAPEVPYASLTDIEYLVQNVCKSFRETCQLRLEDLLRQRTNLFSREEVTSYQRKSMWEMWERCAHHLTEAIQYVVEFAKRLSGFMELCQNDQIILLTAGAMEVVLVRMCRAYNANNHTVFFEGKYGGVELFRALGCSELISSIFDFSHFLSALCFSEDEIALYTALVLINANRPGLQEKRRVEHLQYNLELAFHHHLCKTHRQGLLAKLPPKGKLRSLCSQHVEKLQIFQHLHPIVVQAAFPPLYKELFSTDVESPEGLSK
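Luciferase reporter read in Schneider cells carrying Gal4-RORγ (mouse) and UAS-Photinus luciferase; cells given compound 1 h before 700 uM copper sulfate induction, then incubated 20 h at ambient temperature.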
Gal4-VP16 FLuc: inhibits Gal4-VP16 luciferase reporter, ROR gamma counter-screen | Drosophila S2 Gal4-VP16 UAS-luciferase, luminescence, 20 h | Potency, µM (highest dose often 53.6 µM), for inactives: at the highest dose activity, negative = inhibition, hits mostly inhibitors | hit rate 3.5% among 310,000 | AID 2546;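 further: Gal4-VP16 expression switched on by copper sulfate through the metallothionein promoter; on the % scale 0 is the no-effect control and ±100 the full control effect; nearly all actives have a fitted effect of over 50% in size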
SW480 rereplic: DNA re-replication induction in SW480 cells; SW480 DNA re-replication, Hoechst DNA content imaging, 48 h; Potency, µM (series often up to 46.1 µM), for inactives: at the top dose re-replication activation, most hits filed as activators; hit rate 1.8% among 340,000; AID 624297; further: % of control where 0% means no effect; nearly all actives have a fitted effect of over 55% in size
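Image-based DNA-content assay: after two days of treatment, nuclei were labelled with the DNA dye Hoechst and imaged, and hits were compounds raising the count of nuclei showing high fluorescence intensity.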
KB-3-1 tox: KB-3-1 parental cell cytotoxicity. hit rate 1.4% among 400,000. Potency, µM (doses to about 46.1 µM), usual class: cytotoxic. AID 1347075. KB-3-1 viability, CellTiter-Glo ATP luminescence, 72 h; further: on the % scale 0 is the no-effect control and ±100 the full control effect; nearly all actives have a fitted effect of over 60% in size
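Multi-concentration cytotoxicity screen in KB-3-1 cells grown in DMEM lacking phenol red with 10% FBS. After 72 h at 37 °C with compound, ATP-dependent luminescence was recorded.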
KB-V1 cytotox: KB-V1 MDR subline cytotoxicity. KB-V1 MDR cells viability, CellTiter-Glo, 72 h. Potency, µM (series often up to 46.1 µM), actives largely listed as cytotoxic. hit rate 3.4% among 400,000. AID 1347076; further: on the % scale 0 is the no-effect control and ±100 the full control effect; nearly all actives have a fitted effect of over 60% in size
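Luminescent ATP read-out (CellTiter-Glo, 10 min) measures survival of drug-selected KB-V1 MDR cells after 72 h, 37 degrees C compound exposure. Medium: phenol-red-free DMEM, 10% FBS. Values from fitted concentration-response curves.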
MCF10A rereplic: DNA re-replication induction in MCF 10a cells. Potency, µM (doses to about 46.1 µM), for the others: at the top dose activity, positive = re-replication, most hits filed as activators. MCF 10A DNA re-replication, Hoechst nuclear intensity, 48 h. AID 624296. hit rate 2.9% among 350,000; further: % of control where 0% means no effect; nearly all actives have a fitted effect of over 50% in size
Starred values were filed as active, the others as inactive; i = inactive; ? = inconclusive; · = no result given; ! = not confirmed by another sample; [ ] = another dose, or the depositor's remark. Shown are actives, neighbours in structure and some others; about 10% of the full set was active somewhere. The call rests on the fitted dose curve; in most records, active means well fitted curve in the direction sought with a large enough effect; inconclusive means small, poorly fitted or top-dose-only effect, or another doubt; inactive means no such curve, though single readings can be large; an effect the other way counts as inactive or inconclusive. Potency means the concentration at half of the fitted maximal effect.

SMILES	RORgamma inh	Gal4-VP16 FLuc	SW480 rereplic	KB-3-1 tox	KB-V1 cytotox	MCF10A rereplic
CCCC(=O)Nc1cc(-c2nc3cccnc3s2)ccc1C	·	·	·	i	i	·
COc1ccc(-c2onc3ccc(C(=O)/C=C/N(C)C)cc23)cc1	10%	1%	16µM*	?	?	18µM*
Cc1ccc(S(=O)(=O)NCC(=O)NCC(=O)N(C)Cc2ccc3ccccc3c2)cc1C	24%	-5%	9%	?	13µM*	?
O=C(NCCc1ccccc1)C(=O)NCC(c1cccnc1)N1CCN(c2ccccc2F)CC1 (centres undefined)	·	·	·	i	i	·
Cn1c(=O)c2c(nc(Oc3ccccc3Cl)n2Cc2ccc(C#N)cc2)n(C)c1=O	·	·	·	i	?	·
CCOC(=O)/C(C#N)=N/Nc1c(C)n(C)n(-c2ccccc2)c1=O	-34%	11%	-13%	i	i	15%
CCc1ccc(NC(=O)N(C2CCCCC2)C(C)c2cccnc2)cc1 (centres undefined)	26%	-1%	-7%	i	21µM*	-2%
Clc1ccc(-c2csc3ncnc(Cl)c23)cc1	11µM*	-29%	21µM*	i	i	18µM*
C/C(=N\NC(=O)c1cc2ccccc2cc1O)c1ccc2c(c1)OCO2	16µM*	?	3%	?	?	9%
COc1cc(/C=C2/SC(=S)N(CCC(=O)Nc3ccccc3)C2=O)cc(OC)c1OC	-43%	-21%	1%	i	i	21µM*
COc1cc(/C=C/c2[nH]c(=O)[nH]c(=O)c2[N+](=O)[O-])ccc1OCCC(C)C	-4%	-7%	?	i	i	?
CCOC(=O)C1=C(C)N2C(=C(C#N)[C@@H]1c1ccc(C(=O)OC)cc1)SC[C@@]2(O)C(C)(C)C	4%	3%	?	i	?	21µM*
CCOC(=O)Cn1c(=O)oc2cc(S(=O)(=O)NCCc3ccc(C)cc3)ccc21	?	?	1%	i	i	10%
O=C(CN1c2ccccc2Sc2ccccc21)NNC(=O)Nc1ccc(Cl)c(Cl)c1	15%	2%	?	i	i	16µM*
Cc1ccc(-c2csc(/C=C3/SC(C)C(=O)N3CC(=O)Nc3ccccc3F)n2)cc1 (centres undefined)	·	·	?	i	i	21µM*
Cc1ccccc1C(=O)NC(=S)Nc1ccccc1N1CCCC1	7.1µM*	-26%[10 µM]	3%	?	i	4%
O=C(CNS(=O)(=O)c1ccc(F)cc1)N1CCCC1	·	·	19%	i	i	?
COCOCCn1cc(CN2CCS(=O)(=O)N(Cc3ccc(-c4ccc(Cl)c(Cl)c4)cc3)C(C)C2=O)nn1 (centres undefined)	·	·	·	15µM*	?	·
COc1cc(-c2nnc(COC(=O)C3c4ccccc4Oc4ccccc43)o2)cc(OC)c1OC	13%	-24%	-5%	i	i	9%
CC(C)(C)OC(=O)[C@H](Cc1ccccc1)NC(=O)c1[nH]cnc1C(=O)Nc1cccc(Cl)c1	4.5µM*	4µM*	7%[9.22 µM]	?	?	15µM*
CCCCNC(=O)C1(C)CCN1C(=O)c1oc2ccccc2c1C (centres undefined)	·	·	·	i	i	·
COc1ccc(Cc2nnc(NC(=O)CSc3ccc(C)cc3)s2)cc1OC	11µM*	?	-6%	i	i	-2%
O=C(/C=C/c1cn(CC(O)CN2CCCCCC2)c2ccccc12)c1ccc(Br)cc1 (centres undefined)	·	·	·	i	i	·
COc1cc(/C=N\NC(=O)c2ccccc2F)ccc1Oc1ccc([N+](=O)[O-])cn1	13%	3%	?	?	7.3µM*	23µM*
CCC(=O)NCCNc1nc2cc(C)c(C)cc2cc1C#N	-23%	-4%	-1%	i	i	0%
SMILES	RORgamma inh	Gal4-VP16 FLuc	SW480 rereplic	KB-3-1 tox	KB-V1 cytotox	MCF10A rereplic
O=C1/C(=C/c2c[nH]c3ccccc23)CCC/C1=C\c1c[nH]c2ccccc12	11µM*	?	?	?	?	21µM*
COc1ccc(O[C@H]2C=C[C@@H](c3ccccc3)O[C@H]2COC(=O)CC/C(C)=N\O[C@@H](C)c2cn([C@H](CO)Cc3ccccc3)nn2)cc1	0%[10 µM]	-2%[10 µM]	·	·	·	·
CCCCC(NC(=O)Cc1c(C)c2cc3c(-c4ccccc4)coc3c(C)c2oc1=O)C(=O)O (centres undefined)	1%	3%	-4%	i	?	21µM*
COc1ccccc1CCNC(=O)C(=O)NCC(c1ccco1)S(=O)(=O)c1ccc(F)cc1 (centres undefined)	·	·	·	i	i	·
O=C(c1cc(-c2ccc3c(c2)OCO3)on1)N1CCOCC1	10µM*	7.9µM*	-8%	i	?	-7%
COc1ccccc1CN(Cc1nc2ccccc2c(=O)[nH]1)C(=O)Nc1ccccc1C	10µM*	?	10%	i	i	?
C=CCNC(=S)Nc1sc2c(c1C(=O)OCC)CCN(C(=O)OCC)C2	2.5µM*	6.3µM*	-10%	i	i	?
O=S(=O)(c1ccc(F)cc1)N1CCCC(c2nc(-c3ccc(F)cc3)no2)C1 (centres undefined)	·	·	-2%	i	i	?
Clc1ccc2c(c1)C(N1CCNCC1)Cc1ccccc1S2 (centres undefined)	-36%	?	?	?	21µM*	?
CCCCC(=O)N(C)c1c(C)nc2ccc(C(=O)N(CC)CCN(C)C)cn12	·	·	·	i	i	·
COc1ccc(C(=O)NCc2nnc(SCC(=O)Nc3nc4ccccc4s3)o2)cc1	11µM*	11µM*	0%	i	i	4%
COc1ccc(-c2noc(N3CCC(C(=O)Nc4ccc(C)c(F)c4)CC3)n2)cc1OC	·	·	·	i	i	·
Cc1c(C(=O)OC2CCCCC2)[nH]c2c1C(=O)CC(c1ccccc1Cl)C2 (centres undefined)	·	·	·	4.1µM*	?	·
COc1ccccc1N(C1=NCCCS1)S(=O)(=O)c1ccc(C(C)(C)C)cc1	29%	-12%	13%	?	23µM*	1%
N#CC1=C(N)Oc2n[nH]c(-c3cccnc3)c2C1c1ccc([N+](=O)[O-])o1 (centres undefined)	6.3µM*	?	?	i	i	?
Cc1ccc2nc(-c3ccc(NS(=O)(=O)c4ccccc4)cc3)sc2c1	45%	?	8%	i	i	?
CCOC(=O)CCc1c(C)c2ccc(OCc3cc([N+](=O)[O-])ccc3OC)c(C)c2oc1=O	22%	-9%	-7%	·	·	?
